From PubChem BioAssay AID1347417 (National Center for Advancing Translational Sciences (NCATS), 2020)
Among all 120,000 compounds or so, about 5,300 (4.4%) were called active. About 22% were inconclusive and are not listed. Many of the other results were omitted from the sample, so actives are more common in it than they were. A number with no mark means an inactive call. Calls follow the shape of the dose curve; as a rule, active = well fitted inhibition curve with a large enough effect; inconclusive = small, poorly fitted or top-dose-only effect; inactive = no such curve, though single readings can be large or run the other way.

Assay: qHTS Primary assay for Inhibitors of Plasmodium falciparum Dd2 growth in vitro; also: nearly all actives have a fitted effect of over 65% in size;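 as to activity, negative = inhibition: plate controls were DMSO vehicle for no effect and reference drug for full effect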
Conditions: P. falciparum Dd2 growth, SYBR Green, 72 h; series mostly up to 28.9 µM; activity, negative = inhibition: at the top concentration
Method in brief: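 Readout: SYBR Green fluorescence, 485 nm excitation, 535 nm emission, after ~16 h lysis at 37C. Before that, Dd2-infected red cells (2.5% hematocrit) grew 72 h with compound, 29 uM top final concentration.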
Potency is read from the fitted curve at half-maximal effect.

SMILES | activity, negative = inhibition | Potency | outcome
CCCN(CC1CCOC1)S(=O)(=O)c1ccc2c(c1)CCCC2 (configuration not stated) | 7.48% [at 5.79 µM] | – | –
COCc1nc(C2CCCN(C(=O)c3ccccn3)C2)no1 (configuration not stated) | 63.7% | – | –
O=C1NCCOCCN(C(=O)Nc2ccccc2)[C@@H]2CCCC[C@H]12 | 40.6% | – | –
COc1ccc(N2CCN(C(=O)c3ccc4c(Cl)c5c(nc4c3)CCCC5)CC2)cc1 | 13.6% | – | –
COc1ccc(-c2ccc3ncn(Cc4ccccc4)c(=O)c3n2)cc1OC | – | – | inactive [at 44.1 µM]
CCn1c(C2CCCN(C(=O)NCC(C)C)C2)nn(C)c1=O (configuration not stated) | – | – | inactive
Cc1nn(Cc2ccccc2)c(C)c1[C@@H]1C=C[C@@H](NC(=O)NC(C)C)C1 | -18.8% [at 44.1 µM] | – | –
Cc1nn(-c2ccc(C(C)C)cc2)c(C)c1[C@@H]1C=C[C@@H](NC(=O)Nc2ccccc2)C1 | – | 11.2 µM (active) | –
Cc1nn(CCC#N)c(C)c1[C@@H]1C=C[C@@H](NS(=O)(=O)c2ccccc2)C1 | – | – | inactive [at 44.1 µM]
CC(=O)N1Cc2ccccc2CC2(CCCN(Cc3ccncc3)C2)C1 (configuration not stated) | -19.2% | – | –
CC(C)S(=O)(=O)c1oc(-c2ccc(F)cc2)nc1S(=O)(=O)c1ccc(F)cc1 | – | 11.2 µM (active) | –
CCCCN(C)CCNC(=O)C1CCCN(S(=O)(=O)c2cccc3nsnc23)C1 (configuration not stated) | – | 5.01 µM (active) | –
O=C(NCc1ccccc1)[C@H]1CN2CCC1C[C@@H]2Cn1cc(-c2ccc(F)cc2)nn1 (some centres not stated) | -7.01% [at 44.1 µM] | – | –
Cn1cc(CNC(=O)C[C@@H]2C[C@H]3O[C@H](CNC4CCCC4)[C@@H](O)[C@H]3O2)cn1 | – | – | inactive [at 44.1 µM]
N#Cc1ccc(S(=O)(=O)NC2CCc3nn(CC4CC4)c(=O)n3CC2)cc1 (configuration not stated) | – | – | inactive
O=C(Cc1cccc(F)c1)NC1CCN(c2cc(C(F)(F)F)ncn2)CC1 | -19.3% | – | –
Cc1noc(C)c1C(=O)N1CC(N(Cc2cccnc2)CC(C)C)C1 | -2.89% | – | –
COc1ccc(N2CC(C(=O)N3CCSCC3)CC2=O)cc1Cl (configuration not stated) | – | – | inactive
CC(C)Cc1ccc(S(=O)(=O)N2CCCC2c2nncn2Cc2ccncc2)cc1 (configuration not stated) | – | – | inactive
Cc1nn(C)c(C)c1S(=O)(=O)N1CCC(c2noc(-c3ccccc3)n2)C1 (configuration not stated) | 8.68% [at 5.79 µM] | – | –
COc1cccc(NC(=O)Cn2c(=O)cc(C)c3c(C)nn(-c4cccc(F)c4)c32)c1 | -8.11% | – | –
CCC1=Nc2cc(C(=O)NCC(C)c3ccccc3)ccc2Sc2ccc(C)cc21 (configuration not stated) | – | 11.2 µM (active) | –
CCc1nc(-c2cc(S(=O)(=O)N3CCN(c4ccc(OC)cc4)CC3)ccc2OC)no1 | -2.1% | – | –
Cc1ccc(-c2nc(N3CCOCC3)cc3c2CN(Cc2cnn(C)c2)C3=O)cn1 | – | – | inactive
CC(C)C[C@@H]1N[C@H](C(=O)NC(C)C)Cc2c[nH]c3cccc1c23 | -0.792% [at 44.1 µM] | – | –
COc1ccc(-c2cc([C@H]3CN4CC[C@H]3C[C@@H]4CNC(=O)C3CC3)n(C)n2)cc1OC | -12% [at 44.1 µM] | – | –

SMILES | activity, negative = inhibition | Potency | outcome
COCCOCC(=O)N1CCCC(c2nc(-c3ccccc3)no2)CCNC(=O)CC1 (configuration not stated) | – | – | inactive
COc1ccccc1Nc1cc(C(=O)NCCCN(C)C2CCCCC2)c2ccccc2n1 | – | 10 µM (active) | –
Cn1nc(-c2ccc(F)cc2)cc1[C@H]1CN2CC[C@H]1C[C@@H]2CNCc1ccccn1 | – | 2.82 µM (active) | –
CC(C)N1C(=O)CO[C@H]2CCN(CCCc3ccccc3)CC[C@@H]21 | – | – | inactive [at 44.1 µM]
C[C@@]1(O)CCN(Cc2cc(=O)n3[nH]cnc3n2)C[C@@H]1O | 8.29% | – | –
COCCCNC(=O)c1cc(C2CC2)nc2onc(C3CCCN3)c12 (configuration not stated) | -11.5% | – | –
O=C(CCNc1c(-c2ccccc2)nc2cnccn12)N1CCC(N2CCCCC2)CC1 | – | – | inactive
CN1CC2(CCN(C(=O)c3cccn3C)CC2)CC1C(=O)N1CCOCC1 (configuration not stated) | 2.81% | – | –
COc1ccccc1-c1cc([C@H]2CN3CC[C@H]2C[C@@H]3CNC(=O)c2ccco2)nc(C)n1 | – | 10 µM (active) | –
Cc1nn(Cc2ccccc2)c(C)c1[C@@H]1C=C[C@@H](NC(=O)NC2CCCCC2)C1 | – | – | inactive [at 44.1 µM]
COc1ccc(S(=O)(=O)c2c(Nc3cccc(Cl)c3)sc(C(=O)c3ccccc3)c2N)cc1 | – | 8.91 µM (active) | –
CC(C)c1ccc(NC(=O)Cn2c3ncccc3c(=O)n2-c2ccccc2)cc1 | 2.68% | – | –
Cc1ccc(Cc2ccccc2C(=O)N2C[C@@H](CN(C)CCO)[C@@H](CO)C2)cc1 | – | – | inactive
COc1ccc(NC(=O)C2CN(S(=O)(=O)c3cccnc3)CC23CCCCC3)cc1F (configuration not stated) | -14.2% | – | –
Cc1ccc(N(CC(=O)NCC(C)c2ccccc2)S(=O)(=O)N(C)C)cc1 (configuration not stated) | – | – | inactive
COc1cccc(NC(=O)c2c(OC)cc(=O)n3c2CCCC3)c1 | 29.4% | – | –
O=C(N[C@H]1CCOC[C@H]1C1CCOCC1)c1cccc2nccnc12 | -4.65% | – | –
Cc1cc(C(=O)N2CCCCCCn3c(nnc3-c3ccc(F)cc3)CC2)nn1C | -22.6% | – | –
Cc1cccc(C(=O)Nc2ccc(-c3nc4ccccc4s3)c(C)c2)c1 | -25.6% | – | –
COc1ccc(C2Sc3ccccc3NC3=C2C(=O)c2ccccc23)c(OC)c1OC (configuration not stated) | – | 0.316 µM (active) | –
COc1ccc(-n2nc(C)c([C@@H]3C=C[C@@H](NC(=O)Nc4ccccc4)C3)c2C)cc1 | – | 10 µM (active) | –
Cc1ccc(S(=O)(=O)NC[C@H]2C[C@@H]3CCN2C[C@@H]3CN2CCN(c3ncccn3)CC2)cc1 | -25.5% | – | –
CC(=O)Nc1cccc(-c2nnc3n2CCCC3)c1 | -23.7% | – | –
CCOc1ccccc1NC(=O)N1c2ccccc2CC1c1nc(C(C)C)no1 (configuration not stated) | -4.28% [at 5.79 µM] | – | –
CCn1ncc(N2CCCC(CC(=O)NCc3ccc(OC)cc3)C2)cc1=O (configuration not stated) | -13.4% | – | –
CCN(CC)CCNC(=O)Cn1ncc2c3ccccc3n(Cc3ccccc3C)c2c1=O | – | 10 µM (active) | –
